Common to all, as to assay: DAPPL (digital affinity profiling via proximity ligation, sequencing); 10 mM Tris-HCl pH 7.5, 50 mM NaCl, 1 mM DTT, 4% glycerol, room temperature, 30 min; GST-TFs on glutathione beads, 16-mer random dsDNA library, 0.1% formaldehyde crosslink after washing; high values mean tight binding
Holding throughout (details): protein: recombinant; tags: N-terminal GST; dsDNA, one strand shown

The target in test [1] is T1, ERF (Homo sapiens, UniProt P50548 1-548).
T1 sequence: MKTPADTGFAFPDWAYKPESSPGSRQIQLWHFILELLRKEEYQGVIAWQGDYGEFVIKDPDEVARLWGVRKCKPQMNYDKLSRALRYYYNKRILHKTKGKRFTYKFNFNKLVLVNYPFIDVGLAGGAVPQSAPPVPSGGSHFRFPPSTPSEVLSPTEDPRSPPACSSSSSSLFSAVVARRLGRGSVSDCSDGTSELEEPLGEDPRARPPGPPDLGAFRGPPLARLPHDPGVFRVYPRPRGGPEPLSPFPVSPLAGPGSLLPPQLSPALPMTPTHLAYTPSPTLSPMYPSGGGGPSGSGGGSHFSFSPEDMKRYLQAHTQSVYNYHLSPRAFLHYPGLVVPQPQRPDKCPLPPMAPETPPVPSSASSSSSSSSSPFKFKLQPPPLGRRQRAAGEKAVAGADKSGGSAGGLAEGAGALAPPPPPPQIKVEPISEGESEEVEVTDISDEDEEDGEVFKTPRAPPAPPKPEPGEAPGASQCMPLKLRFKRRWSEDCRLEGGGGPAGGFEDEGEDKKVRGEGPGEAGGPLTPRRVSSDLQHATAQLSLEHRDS
In outline: (§1)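 Binding signal is given per hexamer as its read frequency for a factor divided by its frequency in the tag-only sample. GST-fused human transcription factors were expressed in yeast, captured on glutathione beads, barcoded with DNA and pooled with that sample, then incubated with 200 nmole of a 16-mer random double-stranded DNA library in Tris/NaCl/DTT/glycerol buffer for 30 min at room temperature. The pools were then washed, crosslinked, proximity-ligated, amplified by PCR and sequenced on an Illumina NextSeq500.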

Test [2] deals with T2, ETV3L (Homo sapiens, UniProt Q6ZN32 1-361).
T2 sequence: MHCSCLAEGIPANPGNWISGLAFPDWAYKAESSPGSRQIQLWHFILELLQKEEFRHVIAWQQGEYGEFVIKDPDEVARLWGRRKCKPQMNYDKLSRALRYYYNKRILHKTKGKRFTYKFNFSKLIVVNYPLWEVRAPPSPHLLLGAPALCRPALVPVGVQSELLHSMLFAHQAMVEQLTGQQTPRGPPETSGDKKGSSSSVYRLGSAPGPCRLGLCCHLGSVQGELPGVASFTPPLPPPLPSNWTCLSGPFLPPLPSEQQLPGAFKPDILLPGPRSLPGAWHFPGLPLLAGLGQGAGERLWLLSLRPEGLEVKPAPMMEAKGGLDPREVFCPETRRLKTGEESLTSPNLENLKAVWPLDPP
The procedure, abridged:
as §1

Test [3] deals with T3, ETS2 (Homo sapiens, UniProt P15036 1-469).
T3 sequence: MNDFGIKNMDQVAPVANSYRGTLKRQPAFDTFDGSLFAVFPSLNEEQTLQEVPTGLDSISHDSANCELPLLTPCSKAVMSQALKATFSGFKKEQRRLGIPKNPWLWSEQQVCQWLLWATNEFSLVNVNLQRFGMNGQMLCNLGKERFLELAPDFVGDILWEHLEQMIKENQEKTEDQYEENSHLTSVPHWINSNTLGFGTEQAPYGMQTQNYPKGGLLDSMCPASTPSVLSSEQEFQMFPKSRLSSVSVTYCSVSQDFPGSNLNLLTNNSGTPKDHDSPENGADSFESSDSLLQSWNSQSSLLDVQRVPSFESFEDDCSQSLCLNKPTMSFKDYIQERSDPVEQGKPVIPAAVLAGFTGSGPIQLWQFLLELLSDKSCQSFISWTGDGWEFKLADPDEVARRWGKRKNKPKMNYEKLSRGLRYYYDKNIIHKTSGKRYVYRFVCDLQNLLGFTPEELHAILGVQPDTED
In outline: as §1

Test [4] addresses T4, SPDEF (Homo sapiens, UniProt O95238 1-335).
T4 sequence: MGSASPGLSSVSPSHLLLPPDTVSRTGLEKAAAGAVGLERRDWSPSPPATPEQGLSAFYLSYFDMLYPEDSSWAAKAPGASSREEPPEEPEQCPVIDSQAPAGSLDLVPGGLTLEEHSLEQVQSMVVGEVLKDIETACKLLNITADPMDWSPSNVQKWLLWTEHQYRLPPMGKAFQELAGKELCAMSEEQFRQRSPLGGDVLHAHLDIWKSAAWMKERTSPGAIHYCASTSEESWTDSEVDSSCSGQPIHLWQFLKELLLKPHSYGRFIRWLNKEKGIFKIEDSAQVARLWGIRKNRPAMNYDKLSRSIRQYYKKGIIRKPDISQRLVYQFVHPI
In outline: as §1

Test [5] deals with T5, ETV7 (Homo sapiens, UniProt Q9Y603 1-341).
T5 sequence: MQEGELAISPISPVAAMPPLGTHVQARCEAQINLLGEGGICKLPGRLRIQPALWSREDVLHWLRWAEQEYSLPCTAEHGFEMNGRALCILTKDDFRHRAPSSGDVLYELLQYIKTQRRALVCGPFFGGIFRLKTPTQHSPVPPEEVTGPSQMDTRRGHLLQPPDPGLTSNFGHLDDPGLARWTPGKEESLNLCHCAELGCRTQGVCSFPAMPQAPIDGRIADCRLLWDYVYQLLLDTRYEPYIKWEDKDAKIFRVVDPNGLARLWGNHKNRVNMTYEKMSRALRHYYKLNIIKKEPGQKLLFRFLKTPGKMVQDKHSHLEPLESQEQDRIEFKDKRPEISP
In outline:
as §1

For test [6], the target named is T6, ELF5 (Homo sapiens, UniProt Q9UKW6-2 1-255).
T6 sequence: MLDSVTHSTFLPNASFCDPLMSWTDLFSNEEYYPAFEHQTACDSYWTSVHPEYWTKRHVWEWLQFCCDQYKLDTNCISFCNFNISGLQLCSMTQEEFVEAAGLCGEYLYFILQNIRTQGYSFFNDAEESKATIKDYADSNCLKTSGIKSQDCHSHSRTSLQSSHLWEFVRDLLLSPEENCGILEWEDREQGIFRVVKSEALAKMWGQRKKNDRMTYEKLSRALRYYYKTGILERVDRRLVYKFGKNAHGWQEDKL
The procedure, abridged: as §1

For test [7], the target named is T7, ETV3 (Homo sapiens, UniProt P41162-2 1-143).
T7 sequence: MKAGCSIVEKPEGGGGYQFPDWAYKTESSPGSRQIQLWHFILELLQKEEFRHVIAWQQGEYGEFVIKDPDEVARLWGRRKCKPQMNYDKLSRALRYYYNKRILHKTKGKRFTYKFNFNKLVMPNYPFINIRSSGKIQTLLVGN
The procedure, abridged:
as §1

Test [8] addresses ETV6 (Homo sapiens, UniProt P41212 1-452). In outline:
as §1

Sequence of ETV6 (P41212 whole entry): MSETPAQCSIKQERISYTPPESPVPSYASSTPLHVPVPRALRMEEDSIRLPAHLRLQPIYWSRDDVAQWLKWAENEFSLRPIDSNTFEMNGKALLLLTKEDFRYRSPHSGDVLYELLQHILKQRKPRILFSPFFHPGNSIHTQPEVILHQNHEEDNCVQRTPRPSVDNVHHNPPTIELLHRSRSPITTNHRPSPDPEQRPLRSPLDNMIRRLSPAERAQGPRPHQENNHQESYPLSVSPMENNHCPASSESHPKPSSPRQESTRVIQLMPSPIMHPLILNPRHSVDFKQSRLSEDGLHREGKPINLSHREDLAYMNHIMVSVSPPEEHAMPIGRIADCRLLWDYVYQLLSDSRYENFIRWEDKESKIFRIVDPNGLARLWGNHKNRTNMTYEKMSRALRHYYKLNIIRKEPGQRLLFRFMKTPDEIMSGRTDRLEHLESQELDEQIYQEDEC

On to TATCCG, for which the binding signal in test [1] was 2.52 fold enrichment (6-mer frequency, TF over GST control); in test [2], 2.45 fold enrichment (6-mer frequency, TF over GST control); in test [3], 2.55 fold enrichment (6-mer frequency, TF over GST control); in test [4] it was 3.8 fold enrichment (6-mer frequency, TF over GST control); in test [5], 2.1 fold enrichment (6-mer frequency, TF over GST control); in test [6], 3.31 fold enrichment (6-mer frequency, TF over GST control). For the same sequence, the binding signal is 2.57 fold enrichment (6-mer frequency, TF over GST control) in test [7] and 2.38 fold enrichment (6-mer frequency, TF over GST control) in test [8].

Turning to GTATTT, the binding signal is 1.47 fold enrichment (6-mer frequency, TF over GST control) in test [1]; 1.62 fold enrichment (6-mer frequency, TF over GST control) in test [2]; 1.7 fold enrichment (6-mer frequency, TF over GST control) in test [3]; 1.64 fold enrichment (6-mer frequency, TF over GST control) in test [4]; 1.73 fold enrichment (6-mer frequency, TF over GST control) in test [5]; 1.62 fold enrichment (6-mer frequency, TF over GST control) in test [6]. Moreover, the binding signal in test [7] is 1.53 fold enrichment (6-mer frequency, TF over GST control); in test [8], 1.79 fold enrichment (6-mer frequency, TF over GST control).

On to GATGCT, for which the binding signal in test [1] is 1.3 fold enrichment (6-mer frequency, TF over GST control); in test [2] it was 1.28 fold enrichment (6-mer frequency, TF over GST control); in test [3], 1.25 fold enrichment (6-mer frequency, TF over GST control); in test [4], 1.2 fold enrichment (6-mer frequency, TF over GST control); in test [5] it was 1.29 fold enrichment (6-mer frequency, TF over GST control); in test [6], 1.21 fold enrichment (6-mer frequency, TF over GST control). Moreover, the binding signal is 1.29 fold enrichment (6-mer frequency, TF over GST control) in test [7] and 1.16 fold enrichment (6-mer frequency, TF over GST control) in test [8].

With TATGTT, the binding signal in test [1] is 1.17 fold enrichment (6-mer frequency, TF over GST control); in test [2], 1.2 fold enrichment (6-mer frequency, TF over GST control); in test [3] it was 1.24 fold enrichment (6-mer frequency, TF over GST control); in test [4] it was 1.18 fold enrichment (6-mer frequency, TF over GST control); in test [5], 1.33 fold enrichment (6-mer frequency, TF over GST control); in test [6], 1.24 fold enrichment (6-mer frequency, TF over GST control). Also, the binding signal is 1.26 fold enrichment (6-mer frequency, TF over GST control) in test [7] and 1.08 fold enrichment (6-mer frequency, TF over GST control) in test [8].

Take TTTTGG: the binding signal in test [1] was 1.47 fold enrichment (6-mer frequency, TF over GST control); in test [2], 1.48 fold enrichment (6-mer frequency, TF over GST control); in test [3], 1.55 fold enrichment (6-mer frequency, TF over GST control); in test [4], 1.36 fold enrichment (6-mer frequency, TF over GST control); in test [5], 1.43 fold enrichment (6-mer frequency, TF over GST control); in test [6], 1.34 fold enrichment (6-mer frequency, TF over GST control). Also, the binding signal is 1.36 fold enrichment (6-mer frequency, TF over GST control) in test [7] and 1.42 fold enrichment (6-mer frequency, TF over GST control) in test [8].

For AATATC, the binding signal in test [1] was 1.46 fold enrichment (6-mer frequency, TF over GST control); in test [2] it was 1.48 fold enrichment (6-mer frequency, TF over GST control); in test [3], 1.55 fold enrichment (6-mer frequency, TF over GST control); in test [4], 1.78 fold enrichment (6-mer frequency, TF over GST control); in test [5] it was 1.52 fold enrichment (6-mer frequency, TF over GST control); in test [6] it was 1.82 fold enrichment (6-mer frequency, TF over GST control). Further, the binding signal is 1.6 fold enrichment (6-mer frequency, TF over GST control) in test [7] and 1.57 fold enrichment (6-mer frequency, TF over GST control) in test [8].

As to ATACCC, the binding signal in test [1] is 1.14 fold enrichment (6-mer frequency, TF over GST control); in test [2], 1.18 fold enrichment (6-mer frequency, TF over GST control); in test [3], 1.24 fold enrichment (6-mer frequency, TF over GST control); in test [4] it was 1.27 fold enrichment (6-mer frequency, TF over GST control); in test [5], 1.18 fold enrichment (6-mer frequency, TF over GST control); in test [6] it was 1.18 fold enrichment (6-mer frequency, TF over GST control). Further, the binding signal is 1.18 fold enrichment (6-mer frequency, TF over GST control) in test [7] and 1.09 fold enrichment (6-mer frequency, TF over GST control) in test [8].

The record behind these values is paper PMC7862700, “An all-to-all approach to the identification of sequence-specific readers for epigenetic DNA modifications on cytosine”.
